FXN GAA850 act: activators of GAA850 frataxin (FXN) promoter; activation, % at 6 µM; 360,000 tested, 0.56% active; AID 540364; HEK293 lucGAA850 FXN promoter luciferase reporter, 24 h; percent of 10 µM SAHA response;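 active = activation above the average of all compounds screened plus 3 SD, cutoff fixed separately per campaign, cut at about 7.5% in these data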
AHR act: activators of human aryl hydrocarbon receptor; P35869; AHR-responsive luciferase reporter cells, luminescence; activation, % at 5 µM; 320,000 tested, 2.5% active; in the data active = activation above about 47%
HSP90 refold inh: inhibitors of HSP90 luciferase refolding in rabbit reticulocyte lysate; inhibition, % at 5.6 µM; 290,000 tested, 0.91% active; luciferase refolding luminescence, 3 h;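 active = inhibition above the screen-wide mean plus 3 SD, computed separately per campaign, cut at about 16% in these data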;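 also: inhibitors lower the luminescence because luciferase stays unfolded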
DAX1 inh: inhibitors of human orphan nuclear receptor DAX1 (NR0B1). P51843. HEK293 Gal4-DAX1 luciferase reporter, luminescence. inhibition, % at 6.75 µM. 340,000 tested, 0.99% active. AID 504766;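 active = inhibition above the mean over all tested compounds plus 3 SD, cut at about 4.2% in these data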;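 also: inhibition shows as a rise in luminescence from relieved DAX1 repression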
HSF1 inh: HSF1 inhibition | NIH3T3-HGL HSE-luciferase, MG132-induced, luminescence 8 h; hits give low values | activity change, negative = inhibition, % at 7.5 µM (by protocol) | 300,000 tested, 0.77% active | AID 2098;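 active = more than half of replicate wells show activity change below -50%, luminescence cut by over half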;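 also: luciferase reports HSF-1 transcriptional activity via heat shock element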
HSF1 activator: increases HSF-1 driven luciferase reporter signal; activation, % at 9 µM; AID 504408; NIH3T3-HGL HSF-1 luciferase reporter, MG132, 8 h; 100% = twice DMSO control signal; 300,000 tested, 1.7% active;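 active = mean replicate activation of at least 50% with a set share of replicates each reaching 50%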
AHR act confirm: human AHR activation, confirmation | 2,300 tested, 87% active | shares compounds with AHR act | activation, % at 9 µM | human cells, AHR-responsive luciferase reporter, luminescence; in the data active = activation above about 49%;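 also: HepG2 hepatoma cells carrying a DRE-driven firefly luciferase reporter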
PXR counter: activates human PXR in AHR activator counter-screen; shares compounds with AHR act; cell-based PXR reporter, luciferase luminescence; activation, % at 11.6 µM; 2,300 tested, 88% active; AID 434939; in the data active = activation above about 11%;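 also: human hepatoma DPX-2 cells expressing full-length human PXR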
Target sequence (O75469 whole entry, looked up): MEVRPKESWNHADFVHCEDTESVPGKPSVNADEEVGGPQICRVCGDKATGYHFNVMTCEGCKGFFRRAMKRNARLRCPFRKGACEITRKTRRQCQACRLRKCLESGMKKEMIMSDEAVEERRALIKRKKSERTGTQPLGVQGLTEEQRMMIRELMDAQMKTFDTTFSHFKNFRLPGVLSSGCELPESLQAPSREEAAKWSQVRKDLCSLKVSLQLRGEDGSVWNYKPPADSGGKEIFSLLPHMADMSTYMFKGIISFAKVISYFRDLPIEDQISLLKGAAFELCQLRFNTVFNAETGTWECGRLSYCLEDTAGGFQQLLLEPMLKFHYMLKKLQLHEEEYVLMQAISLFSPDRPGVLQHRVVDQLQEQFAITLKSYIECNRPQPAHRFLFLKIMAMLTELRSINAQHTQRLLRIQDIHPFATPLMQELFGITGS
Large screens that a line does not name were inactive (follow-up assays come after a bar, where shown). Only some compounds are listed: those with a hit (about 5.9% of all), similar ones and a draw of the others.

CN1CCN(c2ccc(Cl)cc2NC(=O)C2COc3ccccc3O2)CC1 (stereo not given)	AHR act 108 | AHR act confirm 90 | PXR counter 30
Oc1ccc(N=Nc2ccc(Br)cc2)c(O)c1	AHR act 89 | AHR act confirm 61 | PXR counter inactive
CCn1cc(C(=O)N[C@@H](CCSC)C(=O)NCCO)c(=O)c2cc3c(cc21)OCO3	none
O=C(NNC(=O)c1sccc1-n1cccc1)c1cccc(Cl)c1	AHR act 133 (no result: HSF1 inh, HSF1 activator) | AHR act confirm 114 | PXR counter 101
O=c1[nH]c(/C=C/c2ccccc2OC(F)F)nc2c1cnn2-c1ccccc1	AHR act 85.2 | AHR act confirm inactive | PXR counter 33.2
COc1cc(NC(=S)Nc2cccnc2)cc(OC)c1	AHR act 116.3 | AHR act confirm 65.5 | PXR counter 23.5
CNC(=O)c1[nH]cnc1C(=O)Nc1ccc(Cl)cc1	AHR act 121.3 | AHR act confirm 172.1 | PXR counter 34.9
COc1ccccc1C(=O)Nc1cccc(SC)c1	AHR act 83 | AHR act confirm 85 | PXR counter 23
CCOc1ccccc1NC(=O)Nc1ccncc1	AHR act 139 | AHR act confirm 86 | PXR counter 18
O=C(NNS(=O)(=O)c1cc(Cl)cc(Cl)c1)c1sccc1-n1cccc1	none
CC(C)C(=O)Nc1ccc2c(c1)nc(CCN1CCCCC1)n2C	none
COc1ccc(/C=N/n2c(=S)n(C)c3ccccc32)cc1OC	none
O=C1c2ccccc2C(=O)c2c1ncn2-c1ccccc1	AHR act 87 | AHR act confirm 130 | PXR counter 33
CCOC(=O)[C@@H]1[C@H]2COc3ccc(Br)cc3[C@H]2N2C(=O)N(c3ccc(Cl)cc3)C(=O)[C@]12C	none (no result: HSP90 refold inh, HSF1 inh, HSF1 activator)
Cc1nc2ccc(-c3nc4cc(N)ccc4o3)cc2[nH]1	none
Cc1[nH]c2ccccc2c1C(=O)CSc1ccccc1	AHR act 100.8 | AHR act confirm 93.1 | PXR counter 72.4
CCCc1c(C(=O)Nc2ccc(N3CCOCC3)cc2)cnn1-c1ccccc1	AHR act 83 | AHR act confirm 102 | PXR counter 12
NNc1nc2c(-c3ccc(F)cc3)nnn2c2ccccc12	AHR act 101.6 | AHR act confirm 128.4 | PXR counter 35.4
O=C(Nc1ccc2c(c1)CCC2)Nc1ccc2c(c1)OCO2	AHR act 85 | AHR act confirm 52 | PXR counter 43
NS(=O)(=O)c1ccc(NC2=CC(=O)C(=O)c3ccccc32)cc1	AHR act 114.3, HSF1 inh -70.0 | AHR act confirm inactive | PXR counter inactive
C1CCN2CC3CC(CN4CCCC[C@@H]34)[C@H]2C1	none (no result: AHR act, HSP90 refold inh, HSF1 inh, HSF1 activator)
O=C(NCCCN1CCOCC1)c1cc(Cl)ccc1Cl	none
Cc1ccc2c(c1)CCCN2C(=O)Nc1ccc2c(c1)OCO2	AHR act 106 | AHR act confirm 96 | PXR counter 83
Cc1ccnc(Nc2nc(-c3ccc(F)cc3)cs2)c1	AHR act 165, HSF1 activator 80 | AHR act confirm 132 | PXR counter 15
Cc1nc2cncc(Br)c2n1C	AHR act 81.4 | AHR act confirm inactive | PXR counter 23.9
Clc1ccc2c(c1)C(c1cccs1)=NNC(c1cccnc1)=N2	AHR act 104.8 | AHR act confirm 55.9 | PXR counter 49.6
Cc1ccccc1OC(C)C(=O)Nc1ccc2c(c1)OCO2 (stereo not given)	AHR act 102 | AHR act confirm 51 | PXR counter 36
S=C(Nc1ccccc1)c1nc2ccccc2s1	AHR act 123.7 | AHR act confirm 142.3 | PXR counter inactive
Cc1cccc2c1NC(=O)/C2=C\C(=O)c1cccs1	AHR act 84 | AHR act confirm 113 | PXR counter 116
O=C(Nc1nccs1)c1ccc([N+](=O)[O-])cc1	none
O=C(NC(=S)NCc1ccccc1)c1ccc2c(c1)OCO2	AHR act 84 | AHR act confirm 61 | PXR counter 19
O=C1NCCN1CCNc1nc(NCC2CC2)nc2cc(-c3ccccc3)sc12	none (no result: AHR act, HSP90 refold inh, DAX1 inh, HSF1 inh, HSF1 activator)
CC1CCC/C(=N/NC(=O)c2ccccc2-n2cccc2)C1 (stereo not given)	AHR act 83 | AHR act confirm inactive | PXR counter 11
Nc1nc(-c2ccc(Cl)cc2)nnc1-c1ccc(Br)cc1	none
CC1CCc2c(C(=O)NCc3ccco3)csc2C1 (stereo not given)	none (no result: HSF1 inh, HSF1 activator)
CCn1c(SCC(=O)N2CCCCCC2)nc2c([nH]c3ccccc32)c1=O	AHR act 128.3 | AHR act confirm 101.5 | PXR counter 181.8
COc1ccc(N2CCN(c3cc(C)c4ccc(C)cc4n3)CC2)cc1	AHR act 100 | AHR act confirm 110 | PXR counter 18
O=[N+]([O-])c1ccc(-n2nnnc2-c2ccccc2)cc1	none
COc1cc(-c2csc(NC3CCCCC3)n2)cc(OC)c1OC	AHR act 81 | AHR act confirm 50 | PXR counter 37
N/C(=N\OC(=O)c1cccc2ccccc12)c1ccc(Br)cc1	AHR act 96.0 | AHR act confirm 98.9 | PXR counter 15.2
CCCCCn1c(N)c(C#N)c2nc3ccccc3nc21	none
Cc1noc(C)c1S(=O)(=O)N(C)C[C@H]1OCCCC[C@H](C)Oc2ccc(NC(=O)CCCN(C)C)cc2C(=O)N([C@H](C)CO)C[C@@H]1C	none (no result: AHR act, HSP90 refold inh, HSF1 inh, HSF1 activator)
COc1ccccc1NC(=O)c1ccc([N+](=O)[O-])cc1[N+](=O)[O-]	AHR act 104.2 | AHR act confirm 93.5 | PXR counter 28.5
CCOC(=O)C1CCN(C(=O)c2sccc2Cl)CC1	none (no result: HSF1 inh, HSF1 activator)
Cc1cccnc1C(NC(=O)C1CCN(Cc2ccc(Oc3ccccc3)cc2)CC1)c1ccc(F)cc1 (stereo not given)	none (no result: AHR act, HSP90 refold inh, DAX1 inh, HSF1 inh, HSF1 activator)
COc1cc(S(=O)(=O)N2CCOCC2)ccc1NC(=O)COC(=O)COc1ccccc1	none
COc1ccc(CCNC(=O)[C@@H](NC(=O)N2CCn3c2nc2ccccc23)C(C)C)cc1OC	none
Cn1c(SCC(=O)NCc2ccccc2)nc2c([nH]c3ccccc32)c1=O	AHR act 83.6 (no result: FXN GAA850 act, DAX1 inh) | AHR act confirm 96.8 | PXR counter 126.2
CCC(=O)c1ccc(OCC(=O)c2ccc3c(c2)NC(=O)CO3)cc1	none
OCC1OC(Oc2c[nH]c3ccccc23)C(O)C(O)C1O (stereo not given)	AHR act 84 (no result: HSP90 refold inh) | AHR act confirm inactive | PXR counter inactive
Cc1nc(-c2ccccc2)nc2n[nH]c(N)c12	AHR act 112 (no result: HSP90 refold inh) | AHR act confirm 138 | PXR counter inactive
COc1ccc(-c2noc(-c3ccc(Br)o3)n2)cc1	AHR act 79 | AHR act confirm 107 | PXR counter 17
Brc1ccc(CSc2ccc3nnc(-c4cccnc4)n3n2)cc1	none
COc1cc(Cl)c(S(=O)(=O)NCc2cccnc2)cc1Cl	none
